Source: PubChem BioAssay (NCATS)
Inconclusive results are not listed. Activity calls are given as the source filed them. Unless noted, calls come from the whole dose curve; as a rule, active = well fitted curve in the direction sought with a large enough effect; inconclusive = small, poorly fitted or top-dose-only effect, or another doubt; inactive = no such curve, though single readings can be large; an effect the other way counts as inactive or inconclusive.

How the values were obtained:
[1] = High Content Imaging Cell-Based qHTS for Inhibitors of the mTORC1 Signaling Pathway in MEF Cells (AID 2667); note: potency is the fitted concentration of half-maximal effect
Method in brief: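 Fixed-cell imaging of phospho-S6 (Ser235/236, Alexa-488) after 24 hrs of compound treatment at 37 degree Celsius. Signal was normalized to Hoechst, and thresholds from the highest and lowest wells split cells into % active versus % non-active.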

[2] = Validation screen for small molecules that induce DNA re-replication in MCF 10A normal breast cells (AID 463097); note: nearly all actives have a fitted effect of over 60% in size; note: potency is the fitted concentration of half-maximal effect
Method in brief: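 Image-based qHTS: normal breast cells are incubated with compound for 48 hr, stained with Hoechst, and scanned for total nuclear fluorescence. Compounds raising the fraction of nuclei with elevated DNA content count as re-replication inducers.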

[3] = target: Ubiquitin carboxyl-terminal hydrolase 2 (Homo sapiens) (UniProt O75604); assay: qHTS Validation Assay for Inhibitors of Ubiquitin-specific Protease USP2a Using CHOP2 as the Reporter (AID 463106)
Ubiquitin carboxyl-terminal hydrolase 2 (Homo sapiens), sequence (O75604 whole entry, looked up): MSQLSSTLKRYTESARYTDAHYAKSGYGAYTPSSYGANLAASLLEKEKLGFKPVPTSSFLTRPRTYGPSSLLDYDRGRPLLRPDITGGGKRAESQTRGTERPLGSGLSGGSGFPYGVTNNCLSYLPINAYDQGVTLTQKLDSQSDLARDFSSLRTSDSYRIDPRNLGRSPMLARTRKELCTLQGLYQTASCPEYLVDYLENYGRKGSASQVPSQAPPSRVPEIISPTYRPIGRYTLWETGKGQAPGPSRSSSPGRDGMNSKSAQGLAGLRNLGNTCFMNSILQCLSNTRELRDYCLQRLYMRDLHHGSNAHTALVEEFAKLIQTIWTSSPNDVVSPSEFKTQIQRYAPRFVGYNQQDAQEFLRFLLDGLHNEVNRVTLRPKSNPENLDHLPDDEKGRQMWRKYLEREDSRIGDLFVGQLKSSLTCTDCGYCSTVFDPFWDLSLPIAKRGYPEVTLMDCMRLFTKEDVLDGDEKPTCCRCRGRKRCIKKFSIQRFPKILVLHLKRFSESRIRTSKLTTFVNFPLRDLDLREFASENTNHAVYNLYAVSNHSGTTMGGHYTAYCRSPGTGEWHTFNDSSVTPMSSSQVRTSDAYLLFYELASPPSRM
Method in brief: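 Inhibition is expressed relative to NEM as the full-inhibition control, with concentration-response curves classed by fit quality, magnitude and activity. Enzyme (USP2 core, 10nM) meets 25nM Ub-CHOP2 after compound preincubation; readings are taken at 60min.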

[4] = target: DNA polymerase III PolC-type (Bacillus subtilis (strain 168)) (UniProt P13267); assay: qHTS Validation Assay for the Inhibitors of DNA Replication in Gram-Positive Bacteria (AID 485295);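 note: reconstituted holoenzyme with PolC plus beta clamp SSB and primase; PicoGreen fluorescence of double-stranded DNA made on primed circular M13 template; series mostly up to about 57 µM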
DNA polymerase III PolC-type (Bacillus subtilis (strain 168)), sequence (P13267 whole entry, looked up): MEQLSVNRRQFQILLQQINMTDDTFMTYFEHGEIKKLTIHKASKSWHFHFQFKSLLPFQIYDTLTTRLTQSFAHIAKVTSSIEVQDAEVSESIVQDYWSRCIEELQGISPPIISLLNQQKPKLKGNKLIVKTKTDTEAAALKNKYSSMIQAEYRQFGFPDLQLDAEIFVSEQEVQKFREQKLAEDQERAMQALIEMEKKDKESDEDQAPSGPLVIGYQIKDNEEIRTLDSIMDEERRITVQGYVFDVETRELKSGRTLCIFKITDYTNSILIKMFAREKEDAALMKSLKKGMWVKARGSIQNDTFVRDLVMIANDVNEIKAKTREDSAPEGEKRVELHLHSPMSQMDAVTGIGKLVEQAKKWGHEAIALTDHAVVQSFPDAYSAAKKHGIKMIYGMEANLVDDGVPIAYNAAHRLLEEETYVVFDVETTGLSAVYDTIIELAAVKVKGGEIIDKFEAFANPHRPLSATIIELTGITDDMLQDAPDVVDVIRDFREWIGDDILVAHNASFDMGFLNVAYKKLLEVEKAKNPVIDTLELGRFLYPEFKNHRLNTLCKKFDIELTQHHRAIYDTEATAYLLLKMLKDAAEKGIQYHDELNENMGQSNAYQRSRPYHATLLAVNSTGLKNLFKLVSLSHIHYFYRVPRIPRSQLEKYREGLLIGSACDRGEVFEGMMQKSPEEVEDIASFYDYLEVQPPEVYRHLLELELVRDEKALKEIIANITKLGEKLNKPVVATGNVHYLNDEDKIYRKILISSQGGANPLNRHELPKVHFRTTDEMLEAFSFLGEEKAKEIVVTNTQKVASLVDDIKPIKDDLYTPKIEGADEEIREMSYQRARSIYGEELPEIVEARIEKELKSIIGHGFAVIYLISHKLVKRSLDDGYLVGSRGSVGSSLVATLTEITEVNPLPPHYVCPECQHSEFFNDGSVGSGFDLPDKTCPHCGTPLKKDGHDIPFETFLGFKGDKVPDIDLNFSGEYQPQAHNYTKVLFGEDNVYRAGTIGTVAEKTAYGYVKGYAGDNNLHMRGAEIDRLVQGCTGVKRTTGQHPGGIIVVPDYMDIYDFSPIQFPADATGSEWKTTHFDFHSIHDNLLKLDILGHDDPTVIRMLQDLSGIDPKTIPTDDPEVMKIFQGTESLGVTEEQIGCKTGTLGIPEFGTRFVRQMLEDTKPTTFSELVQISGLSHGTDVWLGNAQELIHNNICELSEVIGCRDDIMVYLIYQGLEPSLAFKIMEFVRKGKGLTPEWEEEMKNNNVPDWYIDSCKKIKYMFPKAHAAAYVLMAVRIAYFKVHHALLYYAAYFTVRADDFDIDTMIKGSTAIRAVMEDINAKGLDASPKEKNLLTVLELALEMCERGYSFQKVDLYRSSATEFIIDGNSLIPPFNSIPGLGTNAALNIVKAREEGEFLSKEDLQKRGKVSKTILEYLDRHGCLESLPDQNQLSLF
Method in brief: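 First, compound is mixed with the reconstituted replication complex and held at room temperature. Next, circular single-stranded M13Gori with nucleotides starts synthesis. Finally, PicoGreen in EDTA halts the reaction and stains double-stranded product for fluorescence reading.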

[5] = target: Tumor susceptibility gene 101 protein (Homo sapiens) (UniProt Q99816); assay: qHTS Validation Assay for Iinhibitors of HIV-1 Budding by Blocking the Interaction of PTAP/TSG101 (AID 485342; calls by dose curve)
Tumor susceptibility gene 101 protein (Homo sapiens), sequence (Q99816 whole entry, looked up, the tested form may be a part): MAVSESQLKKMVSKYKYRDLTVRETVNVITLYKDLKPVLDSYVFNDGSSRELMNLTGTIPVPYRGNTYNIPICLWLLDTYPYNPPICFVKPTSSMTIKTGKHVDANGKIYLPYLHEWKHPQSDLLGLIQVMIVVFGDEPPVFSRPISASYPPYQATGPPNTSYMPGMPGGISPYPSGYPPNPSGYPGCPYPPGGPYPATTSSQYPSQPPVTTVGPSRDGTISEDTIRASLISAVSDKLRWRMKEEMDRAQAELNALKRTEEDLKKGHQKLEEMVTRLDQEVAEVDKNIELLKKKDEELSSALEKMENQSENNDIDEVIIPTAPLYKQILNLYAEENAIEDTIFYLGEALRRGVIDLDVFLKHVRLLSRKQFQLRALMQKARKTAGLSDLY
Method in brief: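 Binding of a FITC-tagged PTAP-motif peptide (50 nM) to the Tsg101 binding domain (10 uM) is monitored by fluorescence polarization. Compounds are pin-delivered before peptide addition, and incubation runs 20 min at room temperature.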

[6] = target: Beta-2 adrenergic receptor (Homo sapiens) (UniProt P07550); assay: qHTS validation assay of beta-arrestin-biased ligands of beta2-adrenergic receptor (AID 485366)
Beta-2 adrenergic receptor (Homo sapiens), sequence (P07550 whole entry, looked up): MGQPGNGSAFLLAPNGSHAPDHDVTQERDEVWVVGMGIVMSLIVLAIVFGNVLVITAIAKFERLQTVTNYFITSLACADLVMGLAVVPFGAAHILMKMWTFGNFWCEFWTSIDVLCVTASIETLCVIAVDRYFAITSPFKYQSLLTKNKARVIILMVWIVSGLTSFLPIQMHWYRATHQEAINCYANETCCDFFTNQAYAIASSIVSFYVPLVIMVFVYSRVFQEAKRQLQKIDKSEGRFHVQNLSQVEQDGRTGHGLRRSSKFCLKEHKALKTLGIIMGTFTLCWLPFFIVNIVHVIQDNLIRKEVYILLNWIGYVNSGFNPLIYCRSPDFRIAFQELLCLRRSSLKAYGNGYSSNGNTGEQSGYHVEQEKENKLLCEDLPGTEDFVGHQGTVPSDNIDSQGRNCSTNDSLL
Method in brief: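 qHTS, Tango cells, 1500 cells/well, DMEM + 1% FBS. Cpd 18 hr at 37 degrees C. Luciferin/ATP/CoA detection mix, 15 min RT, luminescence read. %Activity from corrected signal; CRC fit, curve class.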

[7] = Cytometry Cell-Based qHTS for Inhibitors of the mTORC1 Signaling Pathway in MEF cells (AID 2668); note: potency is the fitted concentration of half-maximal effect
Method in brief: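 Tsc2-/-, p53-/- MEFs re-expressing WT Tsc2; cpd 24 hrs, 37 degree Celsius; PFA fix, Alexa-488 p-rpS6 (Ser235/236) Ab 2 hrs RT, PI counterstain; Acumen 488nm scan; p-S6/PI ratio → % positive cells; PI count = viability.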

[8] = target: ATP-dependent 6-phosphofructokinase (Trypanosoma brucei brucei) (UniProt O15648); assay: qHTS Validation Assay to Find Inhibitors of T. brucei phosphofructokinase (AID 485368)
ATP-dependent 6-phosphofructokinase (Trypanosoma brucei brucei), sequence (O15648 whole entry, looked up): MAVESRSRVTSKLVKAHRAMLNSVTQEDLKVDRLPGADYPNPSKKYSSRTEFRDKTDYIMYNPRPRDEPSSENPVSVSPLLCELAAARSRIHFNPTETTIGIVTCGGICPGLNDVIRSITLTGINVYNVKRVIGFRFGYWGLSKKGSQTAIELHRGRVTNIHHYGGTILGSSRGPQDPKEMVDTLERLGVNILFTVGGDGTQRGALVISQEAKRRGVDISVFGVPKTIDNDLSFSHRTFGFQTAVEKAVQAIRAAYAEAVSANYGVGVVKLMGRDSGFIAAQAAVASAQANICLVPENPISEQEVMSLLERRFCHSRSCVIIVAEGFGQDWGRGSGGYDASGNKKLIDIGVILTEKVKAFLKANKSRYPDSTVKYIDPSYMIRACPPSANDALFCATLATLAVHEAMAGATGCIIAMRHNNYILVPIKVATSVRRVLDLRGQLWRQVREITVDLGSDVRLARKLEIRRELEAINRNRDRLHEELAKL
Method in brief: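 Luminescent ADP detection measures PFK turnover of fructose-6-phosphate (0.5 mM) with ATP (0.1 mM) at pH 8.0. Reaction runs 45 min at room temperature with 1.25 nM enzyme; inhibitors tested as titrations up to 57 uM.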

[9] = Quantitative high throughput screen for delayed death inhibitors of the malarial parasite plastid, 96 hour incubation (AID 488745); note: nearly all actives have a fitted effect of over 70% in size; note: potency is the fitted concentration of half-maximal effect
Method in brief: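 Decreased firefly luciferase luminescence indicates inhibited growth of reporter-integrated P. falciparum after two generations (96 h, 37 C, 5% CO2). Infected erythrocytes at 0.1% parasitemia, 2% hematocrit, in Albumax-supplemented RPMI 1640.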

[10] = qHTS Validation Assay to Find Inhibitors of Chronic Active B-Cell Receptor Signaling (AID 485345; active = well fitted curve in the direction sought with a large enough effect in the main read-out, with a control signal flat, not every such curve was filed as active)
Method in brief: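 TMD8 ABC-DLBCL cells with dox-inducible green luciferase–IκBα fusion and red native luciferase; compounds 46 uM–3 nM, 4 h at 37C with doxycycline in 0.5% FBS IMDM. Green/red ratio normalized to basal and 10 uM MG-132.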

Measured: Potency

O=C1C(SCCO)=C(SCCO)C(=O)c2ccccc21
active: [1] 3.69 µM | [2] 3.98 µM
inactive: [3] | [4] | [5] | [6]

Cn1cc(C2=C(c3ccc(Cl)cc3Cl)C(=O)NC2=O)c2ccccc21
inactive: [1] | [7] | [4] | [5] | [6] | [8] | [9]

O=C(c1ccc(Cl)cc1)N1CCN(c2ccc([N+](=O)[O-])c3ncccc23)CC1
inactive: [1] | [3] | [4] | [5] | [10] | [6]

CCCCCCCCc1ccc(-c2ccc(C(=O)O)cc2)cc1
inactive: [1] | [3] | [4] | [5] | [6]

N=c1ccn2c(n1)O[C@H]1[C@H](O)[C@@H](CO)O[C@H]12
inactive: [1] | [3] | [5] | [10] | [6]

NC[C@@H]1O[C@H](C23CC4CC(CC(C4)C2)C3)Cc2c1ccc(O)c2O
inactive: [3] | [4] | [5] | [6]
active: [9] 3.29 µM

COc1ccccc1N1CCN(CCN(C(=O)c2ccc(I)cc2)c2ccccn2)CC1
inactive: [3] | [4] | [5] | [6]

N.N.O=C(O)C1(C(=O)O)CCC1.[Pt]
inactive: [2]

CC(COc1ccc(/C=C/c2ccccc2)cc1)[N+](C)(C)C (stereo not given)
inactive: [3] | [4] | [5] | [10] | [6] | [8]

COC1=C(OC)C(=O)c2ccccc2C1=O
inactive: [3] | [4] | [5] | [10] | [6] | [9]

CCOC(=O)N1CCN(/[N+]([O-])=N/Oc2ccc([N+](=O)[O-])cc2[N+](=O)[O-])CC1
inactive: [1] | [3] | [4] | [5] | [6]

C=C/C(C)=C/[C@@]1(C)SC(=O)C(C)=C1O
inactive: [2] | [9]

COc1ccccc1N1CCN(CCCCNS(=O)(=O)c2cccc3c(N(C)C)cccc23)CC1
inactive: [3] | [5] | [6]
active: [7] 16.5 µM

Cn1ncc(S(=O)(=O)Cc2ccccc2)c(Br)c1=O
inactive: [3] | [4] | [5] | [6]

CN[C@H](CC(C)C)C(=O)N[C@H]1C(=O)N[C@@H](CC(N)=O)C(=O)N[C@H]2C(=O)N[C@H]3C(=O)N[C@H](C(=O)N[C@H](C(=O)O)c4cc(O)cc(O)c4-c4cc3ccc4O)[C@H](O)c3ccc(c(Cl)c3)Oc3cc2cc(c3O[C@@H]2O[C@H](CO)[C@@H](O)[C@H](O)[C@H]2O[C@H]2C[C@](C)(N)[C@H](O)[C@H](C)O2)Oc2ccc(cc2Cl)[C@H]1O
inactive: [2]

CNCC[C@H](Oc1ccc(C(F)(F)F)cc1)c1ccccc1
inactive: [3] | [4] | [5] | [6]

CN(C)c1ccc(/C=C2\C(=O)Nc3ccccc32)cc1
inactive: [3] | [4] | [5] | [6]

Cc1ccc(S(=O)(=O)/C=C/C#N)cc1
inactive: [1] | [3] | [5] | [6]

CCOC(=O)C1=C(C)NC(C)=C(C(=O)OCC)C1c1c(F)c(F)c(F)c(F)c1F
inactive: [3] | [4] | [5] | [6]

CC12C(=O)OC(=O)C1(C)C1CCC2O1 (stereo not given)
inactive: [3] | [5] | [6]

Cc1cc2c(cc1Cl)N(C(=O)Nc1ccc(Oc3cccnc3C)nc1)CC2
inactive: [3] | [4] | [5] | [6]

CC[C@@H](C)[C@H]1O[C@]2(CC[C@H]1C)C[C@@H]1C[C@@H](CC=C(C)[C@@H](O[C@H]3C[C@H](OC)[C@@H](O[C@H]4C[C@H](OC)[C@@H](O)[C@H](C)O4)[C@H](C)O3)[C@@H](C)C=CC=C3CO[C@@H]4[C@H](O)C(C)=C[C@@H](C(=O)O1)[C@]34O)O2
inactive: [3] | [5] | [6] | [8]

O=Nc1ccc2oc(=O)ccc2c1
inactive: [3] | [4] | [5] | [6] | [9]

CN1CCc2cc(O)c(O)cc2C(c2ccccc2)C1 (stereo not given)
inactive: [2] | [3] | [4] | [5] | [10] | [6] | [9]

O=C(/C=C/c1ccc(O)cc1)c1ccc(O)cc1O
inactive: [1] | [3] | [5] | [6]

CN(C)c1nc2c(Br)c(Br)c(Br)c(Br)c2[nH]1
inactive: [3] | [4] | [5] | [6] | [8]

COc1cc2nc(N3CCN(C(=O)OCc4ccccc4)C(C(=O)NC(C)(C)C)C3)nc(N)c2cc1OC (stereo not given)
inactive: [3] | [4] | [5] | [6]

CSc1ccccc1N1CCN(CCCCCC(=O)NC2CCCc3ccccc32)CC1 (stereo not given)
active: [7] 11.7 µM
inactive: [3] | [5] | [6] | [8]

NS(=O)(=O)C#Cc1ccccc1
inactive: [1] | [3] | [4] | [5] | [6] | [8]

CO/N=C(\C(=O)N[C@@H]1C(=O)N2C(C(=O)O)=C(COC(C)=O)CS[C@H]12)c1csc(N)n1 (stereo in doubt)
inactive: [2]

O=C1O/C(=C/Br)CCC1c1cccc2ccccc12 (stereo not given)
inactive: [3] | [5] | [6]

O=c1[nH]c2ccccc2n1CCCN1CCN(C(c2ccccc2)c2ccccc2)CC1
inactive: [2] | [9]

O=S(=O)(c1cccc2c(I)cccc12)N1CCCNCC1
inactive: [3] | [4] | [5] | [6]

Oc1ccccc1O
inactive: [3] | [4] | [5] | [6] | [9]

O=C1NC(=O)/C(=C/c2ccc3nccnc3c2)S1
active: [7] 16.5 µM
inactive: [3] | [4] | [5] | [6] | [8]

Oc1cc(O)cc(/C=C/c2ccc(O)c(O)c2)c1
inactive: [3] | [5] | [6]

CCCC1(C)C(C#N)(C#N)C1(C#N)C#N
active: [1] 2.33 µM
inactive: [3] | [4] | [5] | [6] | [8]

O=C(/C=C/c1ccc(O)c(O)c1)OCCc1ccccc1
active: [7] 3.29 µM
inactive: [3] | [4] | [5] | [6]

CC(=O)/C=C1\C(=O)N(C)c2ccccc21
inactive: [3] | [5] | [6]

O=C(CCCCCN1CCN(c2ccccc2-c2ccccc2)CC1)NC1CCCc2ccccc21 (stereo not given)
inactive: [3] | [5] | [6] | [8]

O=[N+]([O-])c1ccc2c(c1)S(=O)(=O)C=C2
inactive: [3] | [5] | [6]
active: [1] 1.85 µM

CC(C)(C)NCC(O)COc1nsnc1N1CCOCC1 (stereo not given)
inactive: [2]

N#C/C(=C\c1ccc(O)c(O)c1)C(=O)NCCCc1ccccc1
inactive: [3] | [5] | [6]
